Compound activity from PubChem.
Pf growth 96h – P. falciparum growth inhibition at 96 hours. P. falciparum luciferase reporter growth, 96 h. Potency, µM (highest dose often 28.7 µM), most hits filed as inhibitors. 320,000 tested, 6.9% active
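Two parasite generations (96 h, 37 C, 5% CO2) of compound exposure in infected erythrocytes (0.05% parasitemia, 2% hematocrit). Luciferase-reporter P. falciparum; decreased luminescence indicates inhibited growth, aimed at apicoplast-acting delayed death.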
Shiga inhibitor – blocks Shiga toxin action in Vero cells. Vero cells, Shiga toxin protein synthesis inhibition reporter. inhibition, % at 38.7 µM. 290,000 tested, 9.2% active. AID 2315; in the data active = inhibition mostly above about 28%, no sharp cut-off; inactive = mostly below about 43%
Pf growth 48h – inhibits P. falciparum growth in the first generation, 48 h; P. falciparum luciferase growth in erythrocytes, 48 h; Potency, µM (titrated, usually from 28.7 µM), hits mostly inhibitors; 310,000 tested, 5.9% active; AID 504832
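Compounds are pin-transferred into medium, infected erythrocytes (2% hematocrit, 0.1% parasitemia final) are added, and plates sit one parasite generation at 37 C in 5% CO2. Detection reagent is then added and luminescence measured.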
HCMV inh – inhibitors of human cytomegalovirus | HFF cells, HCMV-luciferase reporter, 72 h; stronger effect = lower value | 410,000 tested, 4.5% active | AID 1259415 | activity change, negative = inhibition, % at 57.5 µM; in the data active = activity change below about -60%; inconclusive = no clear call, values can overlap the other calls; inactive = above about -39%
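HFF cells seeded 16 h at 37C, treated with compounds, infected with luciferase-reporter HCMV at MOI 1 PFU/cell; luciferase read at 72 h post infection, normalized to buffer-only and Salinomycin controls.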
CHX counter – counter-screen for Shiga toxin inhibitors: cycloheximide protein synthesis inhibition | cell reporter, cycloheximide protein synthesis inhibition counterscreen | max response, % | 300,000 tested, 12% active | AID 2314; in the data active = max response mostly above about 13%, no sharp cut-off; inactive = mostly below about 14%; also: read at 38.3 µM for the half of the compounds with a filed dose
HCV inh – HCV inhibition. Huh7.5.1 HCVcc-Cre infection, luciferase reporter, 44 h. 340,000 tested, 3.4% active. Potency, µM (doses to about 41.8 µM), hits mostly inhibitors
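Compounds are dispensed onto cells plated 4 h earlier at 1,000 per well, with HCVcc-Cre virus (about 0.5 moi) added next. Following 44 h of culture, luminescent signal is measured for 15 sec after 15 min with substrate at room temperature.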
Numbers stand for hits; . = inactive; ? = inconclusive; / = not tested or not shown; + = active, no number; ! = not active in a repeat; [ ] = dose if it differs, or a comment. In the library only some 21% were active in any assay of this set; here they are far more common. Unless noted, calls follow the shape of the dose curve; as a rule, active = well fitted inhibition curve with a large enough effect; inconclusive = small, poorly fitted or top-dose-only effect, or another doubt; inactive = no such curve, though single readings can be large or run the other way.

SMILES | Pf growth 96h | Shiga inhibitor | Pf growth 48h | HCMV inh | CHX counter | HCV inh
CC(=O)c1ccc(N2CCN(C(=O)c3cc(-c4ccc5c(c4)OCO5)nc4ccccc34)CC2)cc1 | . | 36.2 | 6.57µM | . | 20.4 | ?
Cc1ccc(Cl)cc1NC(=O)N[C@@H](C)C(=O)O | . | . | . | . | . | .
Cn1c(=O)c2c(ncn2CCOc2ccc(F)cc2)n(C)c1=O | . | . | . | . | . | ?
CCNC(=O)CC1C(=O)N(c2ccccc2)C(=O)N1CCc1ccc(OC)cc1 (stereo not drawn) | 12µM | . | . | . | . | .
COc1cc(/C=C2\CCC/C(=C\c3ccc(O)c(OC)c3)C2=O)ccc1O | 5.4µM! | 76 | 9.3µM | -101 | 42 | 13µM
C/C(=N\Nc1ccc([N+](=O)[O-])cc1)c1cc2ccccc2o1 | . | . | . | . | . | ?
S=C(Nc1ccc2cn[nH]c2c1)Nc1ccc(Cl)cc1Cl | . | . | . | ? | 17.9 | .
CC(=O)c1cn(Cc2ccccc2)c(=O)[nH]c1=O | . | . | . | . | . | .
O=C1NC[C@@H](CCCCN2CCN(Cc3ccccc3)C(=O)C2=O)N(CC2CCCCC2)C1=O | / | / | / | . | / | /
COc1ccc(NC(=S)Nc2ccc3nsnc3c2)cc1 | 0.23µM | . | . | . | 41 | ?
Nc1ccc(C2(c3ccc(N)cc3)C(=O)Nc3ccccc32)cc1 | . | . | . | -62 | . | .
Cc1ccc(S(=O)(=O)N2CCN(Cc3cc(=O)n4nc(-c5ccccc5Cl)sc4n3)CC2)cc1 | / | / | / | . | / | /
COc1ccc(OC)c(CNCc2c(C(=O)O)n(Cc3cccc(F)c3)c3cc(OC)ccc23)c1 | / | / | / | . | / | /
Cc1noc(NC(=O)c2cccc(C(F)(F)F)c2)c1Cl | . | . | . | . | . | .
COc1ccc(-n2c(C)cc(/C=N/Nc3nnc(C)n3N)c2C)cc1 | . | . | ? | . | 19.3 | 11.2µM
COc1cccc(COc2ccc3ccc(=O)oc3c2)c1 | . | 65.4 | . | . | 35.1 | .
Cc1oc(-c2cccc(Cl)c2)nc1CN1CCC(C(=O)NC(C)C)CC1 | / | / | / | . | / | /
COc1ccc(NC(=O)c2ccc3c(c2)nnn3C2CCCC2)cc1Cl | / | / | / | . | / | /
CCCNC(=O)NNC(=O)c1cc(-c2ccc3c(c2)OCO3)nc2ccccc12 | . | . | ? | . | . | ?
CCc1nnc(NC(=O)COc2ccc3c(c2)OCO3)s1 | . | . | . | . | . | .
Cc1ccc(S(=O)(=O)N2CCCCC2)cc1NC(=O)CCOc1ccccc1 | ? | . | . | . | . | ?
C/C=C/c1ccc(OCC(O)CN2CCCCC2CC)c(OC)c1 (stereo not drawn) | . | . | . | . | . | 2.51µM
CN(C(=O)c1cccc(NC(=O)c2ccco2)c1)c1ccccc1 | ? | / | . | . | . | .
COC(=O)c1ccc(COc2ccccc2/C=N/NC(=O)c2cccnc2)cc1 | . | . | . | . | 28 | .
CCCc1nnc(NC(=O)c2cc3ccccc3oc2=O)s1 | . | . | . | . | . | .
SMILES | Pf growth 96h | Shiga inhibitor | Pf growth 48h | HCMV inh | CHX counter | HCV inh
O=C(CCN1CCN(C(c2ccccc2)c2ccccc2)CC1)N/N=C/c1ccc(O)cc1O | 5.22µM | . | ? | . | . | 7.94µM
COc1ccc(CCC(=O)OCC(=O)NCc2ccc(OC)c(OC)c2)cc1OC | / | / | / | . | / | .
CCN(CC)C(=O)Cc1c(OC)ccc2cc(Br)ccc12 | . | . | . | ? | . | .
O=C(CSc1ncccc1-c1nc2ccccc2[nH]1)N1CCCCC1 | ? | 79.1 | . | . | 34.0 | .
Cc1ccc(C(=O)N/C(=C\c2cn(S(=O)(=O)N(C)C)c3ccccc23)C(=O)NCCCN2CCOCC2)cc1 | ? | . | ? | . | . | ?
O=C(Cn1c(=O)nc(-c2ccccc2)c2ccccc21)Nc1cccc(C(F)(F)F)c1 | / | / | / | . | / | /
COc1cccc(-c2cc3nc(C)c(C)c(N4CCN(C(=O)c5ccoc5)CC4)n3n2)c1 | / | / | / | . | / | /
C=CCn1c(SCC(=O)NC2CCCC2)nc2sc(C)cc2c1=O | 6.57µM | / | . | . | / | ?
O=C(COc1ccc(Cl)cc1Cl)Nc1ccc(-c2ccc(N3CCOCC3)nn2)cc1 | ? | / | . | . | / | .
Cc1cccc(C)c1OCCCCN1CCNCC1 | . | . | ? | . | . | .
CSc1ccccc1NC(=O)CN(c1cccc(C)c1)S(C)(=O)=O | / | . | . | . | . | .
O=C(Nc1ccc(Cc2ccc(NC(=O)N3CCOCC3)cc2)cc1)N1CCOCC1 | 4.15µM | . | ? | . | . | ?
COc1ccc(C(=O)OCc2cc(C)ccc2C)cc1S(=O)(=O)N1CCCC1 | 10µM | / | 7.4µM | . | / | ?
O=C(COc1ccc(S(=O)(=O)N2CCCC2)cc1Cl)Nc1ccc2c(c1)OCO2 | ? | . | . | . | . | .
CCC(=O)N1CC2(C1)CN(C(=O)c1ccccn1)[C@H](CO)c1c2c2ccc(OC)cc2n1C | / | / | / | . | / | /
COc1ccc(C)cc1S(=O)(=O)N1CCCC(C(=O)N2CCN(c3ccccc3)CC2)C1 (stereo not drawn) | 10µM | . | 7.4µM | -69 | . | ?
O=C(Nc1ccc(S(=O)(=O)Nc2ncccn2)cc1)c1cccc(S(=O)(=O)N2CCCC2)c1 | . | . | . | . | . | .
COc1ccc(NC(=O)C2CCN(S(=O)(=O)c3cc(-c4noc(C)n4)ccc3C)CC2)cc1 | / | / | / | . | / | /
O=C(CSc1nc(-c2ccccc2)ns1)NCC1CCCO1 (stereo not drawn) | . | 65 | . | . | 45 | .
COc1ccc(OC)c(NC(=O)c2cc3cc(C)ccc3n2C)c1 | / | / | / | . | / | /
O=S(=O)(Nc1ccc(Cc2ccncc2)cc1)c1ccc(Br)cc1 | ? | . | ? | -62.5 | . | 10µM
CCOC(=O)CSc1nc2cc3c(cc2cc1CC)OCCO3 | 12µM | . | ? | . | . | ?
COc1ccc(C(=O)Nc2nc3c(s2)Cc2cc(OC)ccc2-3)cc1 | ? | . | 5.86µM | ? | . | 12.6µM
O=C(Nc1ccc(C2=NCCN2)cc1)c1ccc(C(=O)Nc2ccc(C3=NCCN3)cc2)c([N+](=O)[O-])c1 | 0.147µM | . | 0.37µM | ? | . | .
Cc1ccc(C)c(NC(=O)CSc2nc3nc(-c4cccs4)cc(C(F)(F)F)c3c(=O)[nH]2)c1 | . | . | . | . | . | ?
COc1cccc(CSc2nc3ccccc3[nH]2)c1 | . | . | . | . | 30 | .
Nc1ccc(C(=O)N/N=C/c2cn(Cc3ccc(F)cc3)c3ccccc23)cc1 | ? | 107 | . | . | 33 | .
Cn1cc(C(=O)NS(=O)(=O)Nc2ccc(Br)cn2)c2ccccc21 | . | 22.1 | . | . | 25.7 | .
